# Source: PubChem BioAssay (Tox21)
# Unmarked numbers belong to inactive results. Records with an inconclusive call do not appear. Where a call stands in place of a potency, no number is given. Calls of active or inactive are those of the source. Unless noted, the call rests on the fitted dose curve.
# Assays:
# [1] = Nuclear factor erythroid 2-related factor 2/antioxidant responsive element (Nrf2/ARE) small molecule agonists: qHTS cell viability counter screen in human keratinocytes (AID 1919968; active means well fitted curve in the direction sought with a large enough effect in the repeat runs; an effect the other way counts as inactive or inconclusive; further: nearly all actives have a fitted effect of over 55% in size)
# In short: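 CellTiter-Fluor fluorescence, read 1 h after reagent, gave viability in the same wells as the ARE-luciferase assay. KeratinoSens cells (1,500/well) had 23 h compound exposure at 37 C/5% CO2 following 5 h plating.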
# [2] = Nuclear factor erythroid 2-related factor 2/antioxidant responsive element (Nrf2/ARE) small molecule agonists: luciferase reporter gene qHTS assay in human keratinocytes (AID 1919969); further: nearly all actives have a fitted effect of over 35% in size; further: potency means the concentration at half of the fitted maximal effect
# [3] = biological target: Gonadotropin-releasing hormone receptor (Homo sapiens) (UniProt P30968); assay: Human gonadotropin-releasing hormone receptor (GnRHR) small molecule agonists, calcium flux assay in GnRHR-HEK293 cells (AID 1920063); further: nearly all actives have a fitted effect of over 35% in size
# In short: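 Agonist mode: compounds at 15 concentrations, in triplicate, went onto calcium dye-loaded GnRHR-HEK293 cells. Intracellular calcium was then followed as 480/540 nm fluorescence at 1 s intervals over 3 min.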
# [4] = biological target: KiSS-1 receptor (Homo sapiens) (UniProt Q969F8); assay: Human kisspeptin (KISS1R) small molecule agonists, calcium flux assay in KISS1R-HEK293 cells (AID 1920064; active means well fitted curve in the direction sought with a large enough effect in the repeat runs; an effect the other way counts as inactive or inconclusive)
# In short: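 Agonist mode: intracellular calcium rise tracked at 1 s intervals over 3 min (480/540 nm) immediately after compound addition to dye-loaded KISS1R-HEK293 stable cells. Each compound tested at 15 concentrations in triplicate.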
# [5] = G protein-coupled receptor (GPCR) small molecule agonists, calcium flux assay: HEK293 wild type cell line counter screen (AID 1920065)
# In short: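 Calcium flux counter screen: compound added in agonist mode at 15 concentrations in triplicate to dye-loaded parental HEK293 cells. Fluorescence (480/540) read kinetically for 3 min; ATP served as positive control.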
# [6] = p53 small molecule agonists, cell-based qHTS assay with human liver microsomes (AID 1963577);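 further: p53 response element beta-lactamase reporter cells with liver microsomes plus NADPH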
# In short: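 In this qHTS, p53 response-element beta-lactamase cells receive test compound together with a microsome/NADPH activating system (0.5 mg/mL final each) and are incubated 16 h at 37 C before LiveBLAzer fluorescence detection.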
# [7] = p53 small molecule agonists, cell-based qHTS assay with rat liver microsomes (AID 1963578)
# In short: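 Agonist mode in p53RE-bla reporter cells, with compounds co-incubated 16 h at 37 C alongside 0.5 mg/mL rat liver microsomes and 0.5 mg/mL NADPH (final), followed by a 2 h LiveBLAzer detection step.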
# [8] = p53 small molecule agonists, cell-based qHTS assay with human liver microsomes: qHTS cell viability counter screen (AID 1963579); further: nearly all actives have a fitted effect of over 45% in size
# In short: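 Metabolically activated exposure: compounds, human liver microsomes and NADPH (0.5 mg/mL final apiece) were added to p53RE-bla cells seeded 5 h earlier, left 16 h at 37 C, and then assessed for viability by CellTiter-Glo luminescence.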
# [9] = p53 small molecule agonists, cell-based qHTS assay with rat liver microsomes: qHTS cell viability counter screen (AID 1963580); further: nearly all actives have a fitted effect of over 45% in size
# In short: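 Cytotoxicity counter screen: intracellular ATP read by CellTiter-Glo luminescence in the p53 reporter wells. HCT-116 p53RE-bla cells were treated for 16 h at 37 C alongside rat liver microsomes and NADPH, each 0.5 mg/mL final.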
# [10] = p53 small molecule agonists, cell-based qHTS assay: qHTS cell viability counter screen (AID 1963581); further: nearly all actives have a fitted effect of over 45% in size
# In short: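 Counter screen read by CellTiter-Glo luminescence (ATP content, 30 min at room temperature), run in the same wells as the beta-lactamase reporter read. HCT-116 p53RE-bla cells saw compounds for 16 h at 37 C.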
# [11] = p53 small molecule agonists, cell-based qHTS assay (AID 1963582; active means well fitted activation curve with a large enough effect in the signal ratio in the repeat runs, not every such curve was filed as active; the % refers to the signal ratio)
# In short: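 Read-out is beta-lactamase FRET fluorescence after 2 h at room temperature with LiveBLAzer B/G substrate. p53 response element-bla cells were treated 16 h at 37 C with compounds in DMSO, added 5 h after seeding.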
# [12] = biological target: 5-hydroxytryptamine receptor 2A (Homo sapiens) (UniProt P28223); assay: 5-hydroxytryptamine receptor 2A (HTR2A) small molecule antagonists, cell-based qHTS assay (AID 1963586); further: nearly all actives have a fitted effect of over 45% in size
# In short: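 CHO cells stably expressing human HTR2A were plated for 18 h at 37 C, then loaded with calcium dye for 1 h. Compounds were preincubated 5 min at room temperature before DOI (4 nM solution) was added. Kinetic fluorescence was read for 3 min.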
# [13] = biological target: 5-hydroxytryptamine receptor 2A (Homo sapiens) (UniProt P28223); assay: 5-hydroxytryptamine receptor 2A (HTR2A) small molecule agonists, cell-based qHTS assay (AID 1963587); further: nearly all actives have a fitted effect of over 30% in size; further: potency means the concentration at half of the fitted maximal effect
# In short: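 Kinetic calcium-flux fluorescence (2 min, 1 sec intervals) after compound addition in agonist mode. HTR2A-CHO cells were cultured 18 h, then dye-loaded 1 h at 37 C.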
# [14] = biological target: Muscarinic acetylcholine receptor M1 (Homo sapiens) (UniProt P11229); assay: Cholinergic receptor muscarinic 1 (CHRM1) small molecule antagonists, cell-based qHTS assay (AID 1963588); further: nearly all actives have a fitted effect of over 40% in size
# In short: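 Compounds were tested at 15 concentrations in three independent runs. Dye-loaded CHRM1-CHO cells were exposed 5 min at room temperature before stimulation by acetylcholine added at 50nM. Intracellular calcium was read kinetically on FDSS for 3 min.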
# [15] = biological target: Muscarinic acetylcholine receptor M1 (Homo sapiens) (UniProt P11229); assay: Cholinergic receptor muscarinic 1 (CHRM1) small molecule agonists, cell-based qHTS assay (AID 1963589); further: nearly all actives have a fitted effect of over 35% in size; further: potency means the concentration at half of the fitted maximal effect
# In short: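 Agonist-mode calcium-flux screen: compounds at 15 concentrations, three independent runs, were pin-transferred onto dye-loaded human CHRM1-CHO cells. Fluorescence was then recorded kinetically every second over minutes.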
# [16] = biological target: Beta-2 adrenergic receptor (Homo sapiens) (UniProt P07550); assay: Adrenergic beta2 receptor (ADRB2) small molecule antagonists, cell-based qHTS assay (AID 1963592); further: series mostly up to about 92 µM; nearly all actives have a fitted effect of over 50% in size
# In short: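 Assay format: CHO-ADRB2 cells, 18-20hr seeding at 37C/5% CO2, then compound plus 1nM isoproterenol agonist mix for 0.5hr RT. Homogeneous time-resolved fluorescence cAMP detection after 1hr, expressed as 665/615 nm ratio.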
# [17] = biological target: D(2) dopamine receptor (Homo sapiens) (UniProt P14416); assay: Dopamine D2 receptor (DRD2) small molecule agonists, cell-based qHTS assay (AID 1963594); further: nearly all actives have a fitted effect of over 35% in size
# In short: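 cAMP accumulation in DRD2-HEK293 cells measured by HTRF after 1 h detection; compounds added 10 min before NKH477 (200nM […]) forskolin-analogue stimulation, 30 min at room temperature, with Ro20-1724 present at 0.1 mM final.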
# [18] = biological target: D(2) dopamine receptor (Homo sapiens) (UniProt P14416); assay: Dopamine D2 receptor (DRD2) small molecule antagonists, cell-based qHTS assay (AID 1963595; active means well fitted inhibition curve with a large enough effect in the signal ratio in the repeat runs, with a control signal flat; the % refers to the signal ratio)
# In short: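 HEK293 cells stably expressing DRD2, preincubated with 0.1 mM Ro20-1724 and compounds 10 min, were stimulated with 200 nM NKH477 plus 12 nM quinpirole for 30 min at room temperature; cAMP measured by HTRF (665/620 nm).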
# [19] = cAMP Responsive Elements (CRE) small molecule agonists, cell-based qHTS assay (AID 1963590)
# In short: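 Agonist mode: compound added to CRE-bla HEK 293T cells (2,000/well, 18 h after plating) for 3 h at 37 C/5% CO2. Reporter activity detected via FRET beta-lactamase substrate, 2 h room-temperature loading.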
# [20] = cAMP Responsive Elements (CRE) small molecule antagonists, cell-based qHTS assay (AID 1963591; active means well fitted inhibition curve with a large enough effect in the signal ratio in the repeat runs, not every such curve was filed as active; the % refers to the signal ratio)
# In short: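 Antagonist mode: compounds are added alongside the adenylyl cyclase activator NKH477 (0.25 uM final) to CRE-bla HEK293T cells for 3 h. LiveBLAzer FRET substrate, 2 h at room temperature, reports bla expression.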
# Sequence of 5-hydroxytryptamine receptor 2A (Homo sapiens) (P28223 whole entry, looked up): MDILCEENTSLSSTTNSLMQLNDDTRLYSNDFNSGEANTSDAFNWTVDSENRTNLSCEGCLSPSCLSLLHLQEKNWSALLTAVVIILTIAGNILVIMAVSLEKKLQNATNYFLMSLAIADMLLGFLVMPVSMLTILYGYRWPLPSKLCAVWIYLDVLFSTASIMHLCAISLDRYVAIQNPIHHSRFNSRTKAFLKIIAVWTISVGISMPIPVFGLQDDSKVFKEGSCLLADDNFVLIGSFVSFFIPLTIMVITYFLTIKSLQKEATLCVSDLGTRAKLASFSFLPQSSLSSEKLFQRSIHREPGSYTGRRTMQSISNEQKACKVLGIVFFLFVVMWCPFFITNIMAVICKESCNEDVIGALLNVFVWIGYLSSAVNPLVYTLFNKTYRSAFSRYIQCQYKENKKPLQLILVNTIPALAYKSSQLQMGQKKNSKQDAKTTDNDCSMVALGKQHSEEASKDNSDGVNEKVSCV
# Sequence of D(2) dopamine receptor (Homo sapiens) (P14416 whole entry, looked up): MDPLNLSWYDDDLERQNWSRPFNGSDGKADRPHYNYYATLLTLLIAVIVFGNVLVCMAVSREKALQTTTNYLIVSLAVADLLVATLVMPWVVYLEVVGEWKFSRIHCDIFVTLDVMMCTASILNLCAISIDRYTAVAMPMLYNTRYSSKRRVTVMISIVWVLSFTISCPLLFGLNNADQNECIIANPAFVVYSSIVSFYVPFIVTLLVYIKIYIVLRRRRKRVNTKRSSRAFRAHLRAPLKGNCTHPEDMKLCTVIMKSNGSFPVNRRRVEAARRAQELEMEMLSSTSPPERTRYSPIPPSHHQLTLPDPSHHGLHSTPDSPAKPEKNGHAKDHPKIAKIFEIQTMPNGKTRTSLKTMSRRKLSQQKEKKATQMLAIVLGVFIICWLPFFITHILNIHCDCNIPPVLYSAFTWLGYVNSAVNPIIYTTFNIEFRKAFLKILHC
# Sequence of KiSS-1 receptor (Homo sapiens) (Q969F8 whole entry, looked up): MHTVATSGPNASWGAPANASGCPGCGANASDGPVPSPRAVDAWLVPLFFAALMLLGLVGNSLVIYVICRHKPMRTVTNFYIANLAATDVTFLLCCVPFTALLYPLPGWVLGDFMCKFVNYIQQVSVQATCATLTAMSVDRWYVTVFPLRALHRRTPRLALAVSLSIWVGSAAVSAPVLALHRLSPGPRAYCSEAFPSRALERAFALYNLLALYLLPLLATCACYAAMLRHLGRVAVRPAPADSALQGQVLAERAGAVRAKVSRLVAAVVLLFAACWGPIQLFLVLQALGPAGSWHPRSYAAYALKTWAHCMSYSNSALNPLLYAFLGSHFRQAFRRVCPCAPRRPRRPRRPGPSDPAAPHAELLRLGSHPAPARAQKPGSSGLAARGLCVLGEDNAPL
# Sequence of Beta-2 adrenergic receptor (Homo sapiens) (P07550 whole entry, looked up): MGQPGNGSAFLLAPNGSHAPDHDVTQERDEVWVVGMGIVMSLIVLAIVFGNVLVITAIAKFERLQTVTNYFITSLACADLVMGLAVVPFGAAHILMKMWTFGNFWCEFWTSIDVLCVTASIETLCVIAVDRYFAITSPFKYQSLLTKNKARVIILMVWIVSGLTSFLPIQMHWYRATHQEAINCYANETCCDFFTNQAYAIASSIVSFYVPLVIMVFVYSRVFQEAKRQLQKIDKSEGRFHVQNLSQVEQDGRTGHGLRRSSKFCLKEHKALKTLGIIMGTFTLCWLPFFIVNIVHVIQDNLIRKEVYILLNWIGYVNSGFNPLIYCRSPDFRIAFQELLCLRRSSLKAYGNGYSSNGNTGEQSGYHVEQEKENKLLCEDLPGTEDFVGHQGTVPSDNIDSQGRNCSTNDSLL
# Sequence of Gonadotropin-releasing hormone receptor (Homo sapiens) (P30968 whole entry, looked up): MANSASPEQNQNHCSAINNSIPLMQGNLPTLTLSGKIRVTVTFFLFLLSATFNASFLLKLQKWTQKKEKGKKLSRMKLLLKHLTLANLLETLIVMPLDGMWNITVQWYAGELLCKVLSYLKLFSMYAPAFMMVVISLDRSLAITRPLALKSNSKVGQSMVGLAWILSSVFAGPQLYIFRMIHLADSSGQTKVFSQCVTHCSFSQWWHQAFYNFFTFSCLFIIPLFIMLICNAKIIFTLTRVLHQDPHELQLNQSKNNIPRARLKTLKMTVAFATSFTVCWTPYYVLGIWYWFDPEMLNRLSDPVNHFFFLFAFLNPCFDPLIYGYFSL
# Sequence of Muscarinic acetylcholine receptor M1 (Homo sapiens) (P11229 whole entry, looked up): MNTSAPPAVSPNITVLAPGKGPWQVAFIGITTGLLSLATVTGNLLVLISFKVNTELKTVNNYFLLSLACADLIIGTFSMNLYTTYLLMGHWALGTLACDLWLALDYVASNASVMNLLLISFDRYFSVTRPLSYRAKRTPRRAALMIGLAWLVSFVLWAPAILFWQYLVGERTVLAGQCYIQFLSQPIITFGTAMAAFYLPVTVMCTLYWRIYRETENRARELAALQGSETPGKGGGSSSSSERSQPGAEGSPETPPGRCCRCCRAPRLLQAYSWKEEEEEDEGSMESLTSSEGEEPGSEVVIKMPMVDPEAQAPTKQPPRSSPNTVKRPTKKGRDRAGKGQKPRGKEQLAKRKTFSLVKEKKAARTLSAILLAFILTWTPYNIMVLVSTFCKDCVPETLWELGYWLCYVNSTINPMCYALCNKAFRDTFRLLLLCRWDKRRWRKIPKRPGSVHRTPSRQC
SMILES,Potency [1],Potency [2],Potency [3],outcome [4],outcome [5],Potency [6],Potency [7],Potency [8],Potency [9],Potency [10],Potency [11],Potency [12],Potency [13],Potency [14],Potency [15],Potency [16],Potency [17],Potency [18],Potency [19],Potency [20]
Cc1nc(C2CCCCC2)c(-c2ccc(S(N)(=O)=O)c(F)c2)o1,inactive,inactive,inactive,inactive,inactive,inactive,inactive,inactive,inactive,inactive,inactive,inactive,inactive,inactive,inactive,inactive,inactive,inactive,,
CCCCCCCC(=O)Oc1c(Br)cc(C#N)cc1Br,inactive,inactive,inactive,inactive,inactive,inactive,inactive,inactive,inactive,inactive,inactive,inactive,inactive,inactive,inactive,inactive,inactive,inactive,,
COc1cc2c(cc1OC)C(C(C(=O)N(CCc1ccc(OC)c(OC)c1OC)CCc1ccc(OC)c(OC)c1OC)c1ccccc1)=NCC2 (centres undefined),inactive,inactive,inactive,inactive,inactive,inactive,inactive,inactive,inactive,inactive,inactive,inactive,12 µM (active),inactive,inactive,,inactive,,,
Cc1c(NC(C)C)c(=O)n(-c2ccccc2)n1C,inactive,inactive,inactive,inactive,inactive,inactive,inactive,inactive,inactive,inactive,inactive,inactive,inactive,inactive,,inactive,,inactive,inactive,inactive
CC1CCC(C(C)CS)CC1S (centres undefined),inactive,inactive,inactive,inactive,inactive,inactive,inactive,inactive,inactive,inactive,inactive,inactive,inactive,inactive,,inactive,inactive,inactive,inactive,inactive
CC[C@H](NC(=O)c1cc(F)ccc1NS(=O)(=O)c1cccc2cccnc12)c1ccccc1,inactive,inactive,inactive,inactive,inactive,inactive,inactive,inactive,inactive,inactive,inactive,inactive,inactive,inactive,inactive,,inactive,inactive,,
O=C(OCC(O)CO)c1ccccc1Nc1ccnc2c(C(F)(F)F)cccc12 (centres undefined),inactive,inactive,inactive,inactive,inactive,inactive,inactive,inactive,inactive,inactive,inactive,inactive,inactive,inactive,inactive,inactive,inactive,inactive,,
CCOC(=O)Cn1c(=O)sc2cccc(Cl)c21,inactive,inactive,inactive,inactive,inactive,inactive,inactive,inactive,inactive,inactive,inactive,inactive,inactive,inactive,,,inactive,inactive,inactive,
O=C(O)CCSCCC(=O)O,inactive,inactive,inactive,inactive,inactive,inactive,inactive,inactive,inactive,inactive,inactive,inactive,inactive,,inactive,,inactive,inactive,inactive,inactive
[Cu+],inactive,54.5 µM (active),inactive,inactive,inactive,inactive,inactive,inactive,inactive,inactive,inactive,inactive,inactive,inactive,,inactive,,inactive,,inactive
Cc1ccc(C)c(N)c1,inactive,inactive,inactive,inactive,inactive,inactive,inactive,inactive,inactive,inactive,inactive,inactive,inactive,,inactive,inactive,inactive,inactive,inactive,inactive
CC(=O)OC1CCCCC1C(C)(C)C (centres undefined),inactive,inactive,inactive,inactive,inactive,inactive,inactive,inactive,inactive,inactive,inactive,inactive,inactive,inactive,,inactive,inactive,inactive,inactive,
Nc1c(Cl)cc(Cl)cc1Cl,inactive,inactive,inactive,inactive,inactive,inactive,inactive,inactive,inactive,inactive,inactive,inactive,inactive,,8.58 µM (active),inactive,inactive,inactive,inactive,inactive
C1=CCC(c2ccccc2)CC1 (centres undefined),inactive,inactive,inactive,inactive,inactive,inactive,inactive,inactive,inactive,inactive,inactive,inactive,inactive,,inactive,,inactive,inactive,inactive,inactive
O=C1OC(=O)c2cc([N+](=O)[O-])ccc21,inactive,inactive,inactive,inactive,inactive,inactive,inactive,inactive,inactive,inactive,inactive,inactive,inactive,,inactive,inactive,inactive,inactive,inactive,inactive
